The results in this text go back to PubChem BioAssay (NCATS).

Molecules are shown by their SMILES. Records with an inconclusive call do not appear. Values without a mark were called inactive. Calls of active or inactive are those of the source. Calls come from the whole dose curve; as a rule, active = well fitted curve in the direction sought with a large enough effect; inconclusive = small, poorly fitted or top-dose-only effect, or another doubt; inactive = no such curve, though single readings can be large; an effect the other way counts as inactive or inconclusive.

Assay [1] in a line: BET inhibitor-based combinations targeting novel dependencies in MECOM-rearranged (r) AML: SET-2 cell line (AID 2202231).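 For viability: plate controls were DMSO treated cells for no effect and wells without cells for full effect.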 Note: nearly all actives have a fitted effect of over 35% in size. Note: potency is the fitted concentration of half-maximal effect. The settings on record: SET-2 AML cells viability, CellTiter-Glo luminescence, 48 h; viability: stronger effect = lower value, concentration not given here. In a few lines:
(§1)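 Each compound was tested at eleven concentrations on cells seeded at 500/well. After two days' incubation, ATP-based luminescence reported viability; responses relative to DMSO and blank wells yielded AUC and cell-line-centred Z-AUC.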
(In general: ATP-based viability assays read luminescence as a measure of living cells.)

Assay [2] can be described thus: BET inhibitor-based combinations targeting novel dependencies in MECOM-rearranged (r) AML: MV-4-11 cell line (AID 2202233). Note: nearly all actives have a fitted effect of over 45% in size. Note: potency is the fitted concentration of half-maximal effect. In a few lines: (§2)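 First, 500 cells per well were seeded; next, drugs were pinned as 11-point doses; then plates sat 48 hr in the incubator; finally CellTiter-Glo was added and luminescence read, with AUC and Z-AUC computed.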
Assay [3] in a line: BET inhibitor-based combinations targeting novel dependencies in MECOM-rearranged (r) AML: HNT-34 cell line (AID 2202234).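 Note: plate controls were vehicle wells for no effect and cell-free wells for full effect; nearly all actives have a fitted effect of over 35% in size.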 In a few lines: as §2
A short description of assay [4]: BET inhibitor-based combinations targeting novel dependencies in MECOM-rearranged (r) AML: UCSD-AML1 cell line (AID 2202235).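 For viability (% of control): series mostly up to about 46 µM; plate controls were DMSO vehicle wells for no effect and blank wells for full effect.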 Note: nearly all actives have a fitted effect of over 40% in size. Note: potency is the fitted concentration of half-maximal effect. In a few lines: as §2
Assay [5] can be described thus: BET inhibitor-based combinations targeting novel dependencies in MECOM-rearranged (r) AML: AML-191 cell line (AID 2202236; note: nearly all actives have a fitted effect of over 35% in size; note: potency is the fitted concentration of half-maximal effect;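 for viability (% of control): plate controls were vehicle wells for no effect and wells without cells for full effect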). The essentials:
as §1

The nature of assay [6]: BET inhibitor-based combinations targeting novel dependencies in MECOM-rearranged (r) AML: AML-194 cell line (AID 2202237; note: nearly all actives have a fitted effect of over 40% in size; note: potency is the fitted concentration of half-maximal effect;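 for viability (% of control): plate controls were vehicle wells for no effect and wells without cells for full effect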). The essentials:
as §1

Usually viability stands for a read-out of living cells in per cent, often relative to untreated cells.

On to `CCc1c(C(=O)NNC(=O)[C@@H](O)c2cc(F)cc(F)c2)ccc(O)c1C`, for which, in assay [1], the viability was 97.8%. The Potency result in assay [2], in assay [3], in assay [5] and in assay [6] was “inactive” in each case. Further, in assay [4], the Potency is 7.42 µM (active).

On to `CN(C)Cc1cccc(N=C(c2ccccc2)c2c(O)[nH]c3cc(C(N)=O)ccc23)c1`, for which the viability in assay [1] is 78%. The Potency in assay [2] was 0.662 µM (active). Further, in assay [4], the Potency entry was “inactive”.

As for `CC(C)(C)c1nc2c3cc[nH]c(=O)c3c3cc(F)ccc3c2[nH]1`, the Potency is 1.18 µM (active) in assay [1], 1.18 µM (active) in assay [2], 0.235 µM (active) in assay [4] and 0.662 µM (active) in assay [5].

For the molecule `CCn1c(=O)c(-c2ccc(-c3cncc(C)n3)cc2Cl)cc2cnc(NCCC3CCN(C)CC3)nc21`, the viability in assay [1] was 93.7%. Besides, in assay [2], the Potency is 1.18 µM (active). Moreover, the viability (% of control) in assay [4] was 99.8% [at 5.12 µM]; in assay [6] it was 89.1% [at 5.12 µM].

Turning to `C[C@H](NC(=O)[C@H]1NCC[C@@H]1O)c1ccc(-c2noc(CCC3CCCC3)n2)cc1`, the outcome in assay [1] is “inactive; activator; fitted 0.0033 uM”. Moreover, the Potency result in assay [2], in assay [4] and in assay [6] was “inactive” throughout. Also, the Potency in assay [5] is 20.9 µM (active).

`Cc1cc(Nc2cc(N)ncn2)c(=O)n2c1C(=O)NC21CCCCC1`: the viability in assay [1] was 117%. Besides, in assay [2], the Potency was 8.11 µM (active). The Potency result in assay [4] and in assay [6] was “inactive” throughout.

For the molecule `C=CCc1cccc(/C=N/NC(=O)CN2CCN(Cc3ccccc3)CC2)c1O`, the Potency was 20.9 µM (active) in assay [1]; 16.6 µM (active) in assay [2]; 23.5 µM (active) in assay [4]; 8.33 µM (active) in assay [5]; 14.8 µM (active) in assay [6].

As to `COC(=O)[C@@H]1CC2=CC(=O)CC[C@]2(C)[C@@]23O[C@@H]2C[C@@]2(C)[C@@H](CC[C@@]24CCC(=O)O4)[C@H]13`, the viability in assay [1] was 106%. Further, the Potency entry in assay [2], in assay [3], in assay [4], in assay [5] and in assay [6] was “inactive” each time.

In the case of `CO[C@H]1O[C@@H]2O[C@@]3(C)CC[C@H]4[C@H](C)CC[C@@H]([C@H]1C)[C@@]24OO3`, the Potency in assay [1] was 20.9 µM (active); in assay [2] it was 4.17 µM (active); in assay [5], 16.6 µM (active). Moreover, the Potency entry in assay [4] is “inactive”.

With `CC[C@@H](Oc1cccc(CN(CCCOc2ccc(OC)cc2)c2nc3ccccc3o2)c1)C(=O)O`, the viability in assay [1] was 110%. Also, the Potency result in assay [2], in assay [3], in assay [4], in assay [5] and in assay [6] was “inactive” each time.

For `COc1ccc(S(=O)(=O)Nc2cc(-c3csc(C#N)c3)ccc2C)cc1`, the Potency was 0.209 µM (active) in assay [1]; 0.235 µM (active) in assay [2]; 0.148 µM (active) in assay [4]; 0.132 µM (active) in assay [5]; 0.332 µM (active) in assay [6].

As to `O=C1OC2(CCC(C(=O)Nc3ccn(-c4ccccc4F)n3)CC2)c2cnccc21` (configuration not stated), in assay [1], the viability is 90.4%. The Potency in assay [2] was 3.32 µM (active); in assay [5] it was 18.6 µM (active). Also, in assay [4], the Potency entry is “inactive”.

In the case of `FC(F)(F)c1ccc(CNc2ccc(Cc3c[nH]c4ncc(Cl)cc34)cn2)cn1`, the viability in assay [1] is 110%. Further, the Potency in assay [2] was 0.934 µM (active). Moreover, the Potency entry in assay [4] and in assay [6] was “inactive” in each case.

Regarding `COc1cc(C)c(/C=C/C(C)=C/C=C/C(C)=C/C(=O)O)c(C)c1C`, the viability in assay [1] is 101%. Moreover, the results for the Potency in assay [2] and in assay [5] were 5.9 µM (active) and 1.86 µM (active), respectively. For the same molecule, the Potency result in assay [4] and in assay [6] was “inactive” in each case.

As for `C=C1C(=CC=C2CCC[C@]3(C)[C@@H]([C@H](C)C=C[C@H](C)C(C)C)CC[C@@H]23)C[C@@H](O)C[C@@H]1O`, the Potency in assay [1] was 23.5 µM (active); in assay [2], 16.6 µM (active); in assay [5] it was 23.5 µM (active). Moreover, the Potency entry in assay [4] was “inactive”.

As for `COc1ccccc1C(=O)Nc1cc2c(cc1N1CCNC[C@H]1C)n(C)c(=O)n2C`, the viability in assay [1] is 103%. Also, the Potency in assay [2] was 5.9 µM (active). The Potency entry in assay [4] is “inactive”.

As for `C=CC(=O)N[C@H]1CCOC[C@H]1Nc1ncc2cc(-c3c(Cl)c(OC)cc(OC)c3Cl)ccc2n1`, in assay [1], the viability is 104%. In addition, the Potency in assay [2] is 18.6 µM (active). Further, the Potency entry in assay [4], in assay [5] and in assay [6] was “inactive” each time.

On to `Cc1ccc2cc(-c3c(C)ccc(C(=O)c4c(-c5ccccc5)n(C)n(-c5ccccc5)c4=O)c3N)ccc2n1`, for which the viability in assay [1] was 92.3%. The Potency entry in assay [2], in assay [4], in assay [5] and in assay [6] was “inactive” throughout.

Turning to `C[C@H]1CN(C2COC2)CCN1c1ccc(Nc2cc(-c3ccnc(N4CCn5c(cc6c5CC(C)(C)C6)C4=O)c3CO)cn(C)c2=O)nc1`, the viability in assay [1] is 121%. Besides, the Potency in assay [2] was 14.8 µM (active). In addition, the Potency entry in assay [4], in assay [5] and in assay [6] was “inactive” in each case.

Regarding `O=c1sn(-c2cccc3ccccc23)c(=O)n1Cc1ccccc1`, the viability in assay [1] is 92.2%. The results for the Potency in assay [2] and in assay [6] were 11.8 µM (active) and 14.8 µM (active), respectively. The Potency entry in assay [3] is “inactive”.

On to `CCOc1cc(/C=C2/C(=O)N(c3ccccc3)N=C2C)cc(Cl)c1OCC(=O)OC`, for which the viability in assay [1] is 103%. In addition, the Potency in assay [2] is 20.9 µM (active). In addition, the Potency result in assay [3], in assay [4], in assay [5] and in assay [6] was “inactive” throughout.
